# Pf apPOL block – Pf-apPOL inhibitors, biochemical, fluorescence | Plasmodium falciparum apicoplast DNA polymerase (apPOL) | Recombinant Pf-apPOL, molecular beacon fluorescence, 1.5 h | inhibition, % at 10 µM | 210,000 compounds, 0.25% hits
# mHTT-CaM PPI inh – mutant huntingtin-calmodulin interaction inhibitors – biochemical, AlphaScreen, primary screen. P42858. AlphaScreen His-mHTT/GST-CaM binding, luminescence. inhibition, % at 15 µM. 190,000 compounds, 3.6% hits;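 also: 0% = both proteins with DMSO and 100% = one protein alone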
# * marks the source's active call; other numbers are inactive results; · = no result given. Sampled rows, rich in hits. Any-hit rate of the full collection: about 3.6%. Rule as the data show it: active = inhibition above about 50%; inactive = the rest.
SMILES,Pf apPOL block,mHTT-CaM PPI inh
Cc1cccc(N2C(N)=C(C#N)C(c3cccnc3)C3=C2CC(C)(C)CC3=O)c1 (centres undefined),3.7,3.0
COc1ccc(NC(=O)N2CCc3cn(CC(C)C)c4cccc(c34)C2)cc1OC,-0.8,28.8
COc1cc(/C=C2/SC(=N)NC2=O)ccc1OCc1ccc(C)cc1,2.6,59.0*
O=c1cc(-c2ccccc2[N+](=O)[O-])oc2ccccc12,-9.6,4.6
O=C1NN(c2ccccc2)C(=O)/C1=C/c1ccc(-c2ccccc2F)o1,-7.8,10.0
Nc1cc(C2CCN(C(=O)c3ccco3)CC2)no1,-3.9,-4.6
COc1ccc(OC)c(C=C2Oc3c(ccc4c3CN(Cc3ccccn3)CO4)C2=O)c1,47.2,100.1*
O=C1CCCC2=C1C(c1ccc3c(c1)OCO3)C1C(=O)c3ccccc3C1=N2 (centres undefined),-4.9,55.0*
COC(=O)C(C)Oc1cc(C)cc2oc(=O)cc(-c3ccccc3)c12 (centres undefined),-3.6,-7.2
Cc1ccc(C(NC(=O)C(C)C)c2ccc3cccnc3c2O)cc1 (centres undefined),2.0,100.0*
Cc1ccc2[nH]c3c(c2c1)CC(NC(=O)Cc1ccccc1C)CC3 (centres undefined),2.9,42.1
Cc1ccc(CNC(=O)c2c(C)noc2-c2cccc(C(F)(F)F)c2)o1,-3.7,5.4
CCN(CC)c1ccc(CN2CCN(c3ncccn3)CC2)cc1,-9.8,7.7
COCCn1c(=N)c(S(=O)(=O)c2ccccc2)cc2c(=O)n3cccc(C)c3nc21,-17.6,1.0
Cc1ccc(Nc2nccc(C3CCCN(C(=O)Cc4cccs4)C3)n2)cc1 (centres undefined),-5.1,63.2*
COc1cccc(C(=O)N2CCCC2C(=O)NCCc2csc(-c3ccccc3)n2)c1 (centres undefined),-0.7,-3.8
Fc1ccc(C2Oc3ccccc3C3=C2C(c2cccs2)n2ncnc2N3)cc1 (centres undefined),-3.1,61.0*
CN(C)CCNC(=O)C1CCN(c2nccnc2Sc2ccccc2)CC1,-5.4,9.2
CCC(=O)NC(c1cccc([N+](=O)[O-])c1)c1ccc2cccnc2c1O (centres undefined),-1.8,100.0*
CCn1nccc1C(=O)N1CCCC(c2nncn2-c2ccccc2)C1 (centres undefined),1.5,0.6
CCCC[C@H]1[C@@H]2C[C@H]([C@H]3CCCCN31)[C@H](OC(=O)Nc1ccc(F)cc1)C2,-5.2,-15.0
Cc1cc(C)cc(-n2ccnc2SCC(=O)Nc2ccccc2C(F)(F)F)c1,-5.5,33.0
O=C(Nc1nc(-c2ccccc2)cs1)c1ncn[nH]1,-1.2,23.5
CC(=O)Nc1ccc(Nc2nc(-c3ccccn3)cs2)cc1,-7.1,92.0*
COc1ccc(C2CC(c3ccccc3O)=NC3(CCN(C(C)=O)CC3)N2)cc1OC (centres undefined),-2.9,50.8*
SMILES,Pf apPOL block,mHTT-CaM PPI inh
COc1ccc(N2CCN(CC(O)COc3ccc(Cl)cc3C)CC2)cc1 (centres undefined),-1.8,76.1*
O=C(c1ccccc1)c1cc(F)c(N2CCOCC2)cc1Cl,16.1,-15.0
N#CC1=C(N)C(C#N)(C#N)C(c2ccccc2I)C2CCCC=C12 (centres undefined),-3.2,11.0
CCC[C@H]1[C@@H](OC(=O)N2CCN(c3ccccc3)CC2)CC[C@@]23CCCN2C(=O)CCC[C@@H]13,-5.1,99.2*
CCOC(=O)C1=C(C)N=C2SC(C)C(=O)N2C1c1cccs1 (centres undefined),3.0,·
CCCN1CCC(=O)N([C@H](CSc2ccc(C)cc2)c2ccccc2)CC1,-2.3,6.5
CC(C)(C)C1CCc2onc(C(=O)Nc3ccc(F)cc3F)c2C1 (centres undefined),-7.8,-4.1
O=C(C1Cc2cc(C(F)(F)F)ccc2N2CCSCC12)N1CCOCC1 (centres undefined),-5.2,83.1*
CC(=O)c1sccc1N1C(=O)c2ccccc2C1=O,-12.7,·
CCC(Sc1nc2ccccc2o1)C(=O)Nc1nnc(C)s1 (centres undefined),85.3*,0.0
COc1ccc(N2CCN(CC(O)COc3ccc(C)c(C)c3)CC2)cc1 (centres undefined),-0.5,36.4
Cc1nc(C(=O)NCCCN2CCC(C)CC2)c(C)n1C1CCN(C)CC1,-0.9,9.1
CC(C)Cc1nnc(NS(=O)(=O)Cc2ccccc2)s1,-1.2,0.2
Oc1c(C=NC2CCCCC2)[nH]c2ccc(Br)c(Cl)c12,8.8,76.0*
Cc1[nH]c2ccccc2c1SCCNC(=O)c1ccccc1F,-0.9,99.0*
CCCCC(=O)N1CCc2c(c(C(=O)NCc3ccccc3)nn2C)C1,-9.2,0.2
Cc1ccc(N2COc3ccc(Cl)cc3C2)cc1,-4.9,64.0*
COc1ccc(/C=C(\C#N)c2nc(-c3ccc(OC)c(OC)c3)cs2)cc1O,0.5,1.2
CC(C)CN(CC(C)C)S(=O)(=O)N1CCC(C(=O)N2CCCCC2)CC1,-13.5,-5.0
CCCn1c(C2CCN(C(=O)c3ccc(F)c(Cl)c3)C2)nc2cccnc21 (centres undefined),-3.0,5.2
CN(CC(=O)N1CCCCCC1)S(=O)(=O)c1ccc(Cl)cc1,-3.2,1.9
Cc1ccccc1CNC(=O)C1(C)CCCN(S(=O)(=O)c2cc(F)ccc2C)C1 (centres undefined),3.5,-14.4
N=c1c2c(-c3ccccc3)c(-c3ccccc3)n(Cc3ccco3)c2ncn1Cc1ccco1,-1.6,99.0*
COCCn1c(C2CCN(C(=O)c3ccc(Cl)cc3OC)C2)nc2ccncc21 (centres undefined),0.1,5.8
COc1ccc(NC(=O)c2ccc(-c3ccc(Cl)cc3)o2)cc1OC,-17.5,59.4*
SMILES,Pf apPOL block,mHTT-CaM PPI inh
CC(=O)N1CCC2(CC1)N=C(c1cc(Cl)ccc1O)CC(c1ccc(F)cc1)N2 (centres undefined),-2.9,100.3*
Cc1ccc(OCc2nnc(SCC(=O)NCc3ccccc3)o2)cc1,-3.4,-1.4
Cc1ccc2c(c1)C1C=CCC1C(c1ccccc1Cl)N2 (centres undefined),-8.2,83.0*
CCc1ccc(C(=O)N2CC3CN(S(=O)(=O)c4cccc(C)c4)CC(C2)O3)cc1,-1.3,65.3*
COc1ccc(CN2COc3ccc4c(c3C2)OC(=Cc2cccc(OC)c2OC)C4=O)cc1OC,-6.5,-2.8
CCCc1cc(C2CCCN2C(=O)Nc2ccc(C)c(F)c2)no1 (centres undefined),2.0,-11.8
Nc1c(C(=O)c2ccc(Cl)cc2)sc2[nH]c(=O)c(C(=O)O)cc12,-0.8,59.0*
Cc1ccc(SCC(=O)Nc2nnc(Cc3ccc4c(c3)OCO4)o2)cc1,-25.1,31.6
CCN1C(=O)/C(=C\c2nc3ccc(I)cc3c(=O)n2CC)c2ccccc21,-9.8,44.0
Cn1cc(-c2nc(C(=O)NCc3ccc(F)cc3Cl)cs2)c2cccnc21,-4.5,2.1
COc1cccc(NC(=O)c2cc3c(n2C)CCN(Cc2ccc(F)cc2)C3)c1,-5.6,25.9
COc1cccc(C2C=C(c3ccc(F)cc3)Nc3ncnn32)c1OC(F)F (centres undefined),-4.9,73.0*
COc1ccc(C(=O)N2CCCC(COc3cccc(C(=O)NC4CC4)c3)C2)cc1 (centres undefined),-5.1,0.1
COc1cc(OC)c(OC)cc1C=C1Oc2c(ccc(O)c2CN2CCCC(C)C2)C1=O (centres undefined),-1.3,51.3*
COc1ccccc1N=Cc1ccc(O)c2c1OC(N)=C(C#N)C2c1cccc([N+](=O)[O-])c1 (centres undefined),-8.4,77.0*
COCCNC(=O)c1cncc(-c2cc(C)ccc2C)c1,-5.1,-3.3
CC(C)c1cc(C(=O)N2CCCC2)nc2ccnn12,0.9,-10.5

# Screening results (PubChem)
